The values below come from ChEMBL document CHEMBL4513146, “CO-ADD screening of Karazin Kharkiv National University (Ukraine) compounds”.

Entries with a potency or affinity are not part of this list.

One assay concerns Staphylococcus aureus. Conditions: Concentration 32 ug.mL-1;; ASSAY_TEST Inhibition of Bacterial Growth; detection method Absorption (OD600); MEDIA CAMHB; plate type 384well; NBS; CORNING #3640; time 18 hr.
Another assay has as its system Escherichia coli. The settings on record: Concentration 32 ug.mL-1;; ASSAY_TEST Inhibition of Bacterial Growth; detection method Absorption (OD600); MEDIA CAMHB; plate type 384well; NBS; CORNING #3640; time 18 hr.

A word on the Inhibition: it is the relative decrease from the control value, in per cent.

Take `CCOC(=O)c1ccc(NC(=O)Cn2nc3ccc(SCc4ccc(Cl)cc4)nn3c2=O)cc1`: the Inhibition is listed as -0.24% in the assay on Staphylococcus aureus and -11.17% in the assay with Escherichia coli.
For `CCCCOc1ccc(-c2cc3c4nnc(SCC(=O)Nc5cc(C)ccc5C)n4ccn3n2)cc1`, in that order: -14.19% and -10.44%.
For `CSc1cccc(NC(=O)Cn2nc3c(Sc4cccc(F)c4)nccn3c2=O)c1`, in that order: 2.75% and -0.46%.
For `Cc1ccc(-n2ccn3c(SC(C)C(=O)Nc4ccc5c(c4)OCCO5)nnc3c2=O)cc1C` (configuration not stated), in that order: 12.06% and -2.85%.
Consider `CC(C)c1nnc2c(SCC(=O)Nc3ccc(Cl)cc3C(F)(F)F)nc3ccccc3n12`, for which the results for the Inhibition in the assay on Staphylococcus aureus and in the assay with Escherichia coli were 2.01% and -15.72%, respectively.
Turning to `COc1cccc(-n2ccn3c(SCC(=O)NCc4ccc(C)cc4)nnc3c2=O)c1`, the figures for the Inhibition in the assay on Staphylococcus aureus and in the assay on Escherichia coli were -1.77% and 2.15%, respectively.
The corresponding values for `CCc1nnc2c(SCC(=O)Nc3cccc(C(C)=O)c3)nc3ccccc3n12` are 2.41% and 4.71%.
For `COc1ccc(-c2nc(CSc3nc4ccccc4n4c(C(C)C)nnc34)c(C)o2)cc1`, in that order: -9.17% and -2.62%.
The corresponding values for `COCCCNC(=O)CSc1nnc2c(=O)n(Cc3ccc(F)cc3)ccn12` are 10.54% and -1.15%.
In the case of `COc1ccc(CNC(=O)CCc2nnc3ccc(-c4ccccc4)nn23)cc1OC`, the Inhibition with Staphylococcus aureus is on record as 1.5%; in the assay with Escherichia coli, -2.82%.
The corresponding values for `COC(=O)c1ccccc1NC(=O)Cn1nc2c3cc(-c4ccc(OC)cc4)nn3ccn2c1=O` are 11.07% and 4.87%.
For `Cc1ccc(Sc2nccn3c(=O)n(CC(=O)Nc4ccc(Br)cc4C)nc23)c(C)c1`, in that order: -15.15% and -16.85%.
For the compound `COc1cccc(-n2ccn3c(SCC(=O)Nc4ccc(F)cc4F)nnc3c2=O)c1`, the Inhibition in the assay with Staphylococcus aureus is on record as 12.12%; in the assay on Escherichia coli, -6.2%.
The corresponding values for `CCCCc1ccc(NC(=O)Cn2nc3c(Sc4ccccc4CC)nccn3c2=O)cc1` are -7.41% and -10.67%.
The corresponding values for `COC(=O)c1cccc(NC(=O)Cn2nc3c(Sc4ccc(C)cc4C)nccn3c2=O)c1` are 10.39% and -5.72%.
The corresponding values for `COC(=O)c1ccc(NC(=O)Cn2nc3c(N4CCOCC4)nccn3c2=O)cc1` are 12.61% and 0.79%.
With `Cc1nnc2ccc(S(=O)(=O)N(Cc3ccccc3F)c3cc(F)cc(F)c3)cn12`, the Inhibition is reported as -3.63% in the assay on Staphylococcus aureus and -18.18% in the assay with Escherichia coli.
For the compound `COc1ccc(C(=O)CSc2nnc3c(=O)n(-c4ccc(Br)cc4)ccn23)cc1`, the Inhibition in the assay with Staphylococcus aureus came out at 17.48%; in the assay on Escherichia coli, 2.13%.
The corresponding values for `Cc1nnc2ccc(S(=O)(=O)N(Cc3ccccc3)c3ccc(F)cc3)cn12` are -4.97% and -1.95%.
The corresponding values for `O=c1c2nn(Cc3cccc(F)c3)c(=O)n2ccn1-c1ccccc1` are -1.92% and -7.67%.
The corresponding values for `COc1ccc(N(Cc2ccc(Cl)cc2)S(=O)(=O)c2ccc3nncn3c2)cc1` are -6.81% and -4.15%.
`CCc1ccccc1NC(=O)Cn1nc2c(Sc3ccc(C)cc3C)nccn2c1=O`: the Inhibition with Staphylococcus aureus is 1.94%; with Escherichia coli, -4.21%.
For `Cc1ccc(Cn2c(=O)c3ccc(C(=O)NC4CCCC4)cc3n3c(=O)n(CC#N)nc23)cc1`, in that order: 2.21% and 1.56%.
For `CSc1ccc(CNC(=O)Cn2nc3c(Oc4ccc(C)cc4)nccn3c2=O)cc1`, in that order: -14.59% and -5.13%.
For `COC(=O)c1ccc(NC(=O)CSc2nnc3c4cc(-c5ccc(OC)cc5)nn4ccn23)cc1`, in that order: 8.99% and 0.03%.
`COc1ccc(NC(=O)CSc2nc3ccccc3n3c(C(C)C)nnc23)c(OC)c1`: the Inhibition in the assay on Staphylococcus aureus was 1.68%; in the assay with Escherichia coli, -5.84%.
The corresponding values for `COc1ccc(NC(=O)Cn2nc3nc(N4CCOCC4)ccn3c2=O)cc1Cl` are 7.8% and -5.98%.
Turning to `N#CCn1nc2n(Cc3ccc(F)cc3)c(=O)c3ccccc3n2c1=O`, the values for the Inhibition in the assay with Staphylococcus aureus and with Escherichia coli were 1.37% and -10.2%, respectively.
Turning to `CCc1ccc(NC(=O)Cn2nc3cc(C)nc(Nc4ccc(C)c(F)c4)n3c2=O)cc1`, the Inhibition in the assay with Staphylococcus aureus is given as -14.67%; with Escherichia coli it was -1.11%.
Turning to `Cc1ccccc1CSc1nnc2c(=O)n(-c3ccc(F)c(F)c3)ccn12`, the Inhibition with Staphylococcus aureus is on record as 12.28%; in the assay on Escherichia coli, -1.52%.
The corresponding values for `CCOc1ccccc1NC(=O)Cn1nc2c3c4c(sc3ncn2c1=O)CCCC4` are -4.82% and -7.86%.
For the compound `Cc1ccc(-c2ccc3nn(CC(=O)Nc4c(C)cccc4C)c(=O)n3n2)cc1C`, the Inhibition is on record as -0.95% with Staphylococcus aureus and -11.36% in the assay on Escherichia coli.
For `CC(C)CCn1c(=O)c2sccc2n2c(=O)n(CC(=O)NC(C)C)nc12`, in that order: -2.24% and -10.46%.
The corresponding values for `COc1ccc(Cl)cc1NC(=O)CSc1nnc2c(=O)n(-c3ccc(C)c(C)c3)ccn12` are 15.8% and -1.54%.
For `CCCc1nnc2c(=O)n(CC(=O)Nc3ccc(Cl)c(Cl)c3)c3ccccc3n12`, in that order: -1.25% and 0.68%.
`CSc1ccc(-c2noc(Cn3nc4ccc(-c5ccccc5)nn4c3=O)n2)cc1`: the Inhibition in the assay on Staphylococcus aureus came out at 3.45%; in the assay on Escherichia coli, 0.55%.
